Experimental data: PubChem BioAssay AID488984 (The Scripps Research Institute Molecular Screening Center, 2010)
Unmarked numbers belong to inactive results. Calls of active or inactive are those of the source. Cut-off read from the data, not from the text of the source: active = inhibition above about 55%; inactive = the rest.

These molecules were tested on SARS coronavirus 3C-like protease (3CLpro, nsp5) (assay: blockers of SARS 3CLpro activity – biochemical, fluorescence, set 2, late-stage follow-up (AID 488984)). Conditions: recombinant 3CLpro, fluorogenic peptide cleavage; at 100 µM; hits give high values.

| Structure (SMILES) | inhibition |
| --- | --- |
| Cc1nc2ccccc2n1CC(=O)N(c1ccc(NC(=O)C(C)C)cc1)C(C(=O)NC(C)(C)C)c1ccsc1 (configuration not stated) | 0.26% |
| CC(=O)Nc1ccc(N(C(=O)Cn2nnc3ccccc32)C(C(=O)NC(C)(C)C)c2ccsc2)cc1 (configuration not stated) | 94.8% (active) |
| CC(C)(C)NC(=O)C(c1ccsc1)N(C(=O)c1ccc(C#N)cc1)c1ccc(OCF)cc1 (configuration not stated) | 17.8% |
| CC(C)(C)NC(=O)C(c1ccsc1)N(C(=O)Cc1cccc2ccccc12)c1ccc(OCF)cc1 (configuration not stated) | 18.2% |
| CC(C)(C)NC(=O)C(c1cccnc1)N(C(=O)Cc1cccnc1)C1CC1 (configuration not stated) | 7.01% |
| CC(C)(C)NC(=O)C(c1cccnc1)N(C(=O)c1ccco1)c1ccc(F)cc1 (configuration not stated) | -4.66% |
| CC(C)c1ccc(N(C(=O)Cc2cccc3ccccc23)C(C(=O)NC(C)(C)C)c2cccnc2)cc1 (configuration not stated) | -1.29% |
| CC(C)(C)NC(=O)C(c1ccsc1)N(C(=O)Cn1cnc2ccccc21)c1ccc(N)cc1 (configuration not stated) | 12.6% |
| CC(C)(C)NC(=O)C(c1cccnc1)N(C(=O)c1ccco1)c1ccc(OC(F)F)cc1 (configuration not stated) | 45.5% |
| CC(C)(C)NC(=O)C(c1cccnc1)N(C(=O)c1ccc(C(F)(F)F)nc1)c1ccc(C(C)(C)C)cc1 (configuration not stated) | 8.39% |
| CC(C)(C)NC(=O)C(c1ccsc1)N(C(=O)c1ccco1)c1ccc(F)cc1 (configuration not stated) | 11.2% |
| CC(C)(C)NC(=O)C(c1ccsc1)N(C(=O)Cc1c[nH]c2ccccc12)c1ccc(OCF)cc1 (configuration not stated) | 35.6% |
| CC(C)(C)NC(=O)C(c1ccsc1)N(C(=O)Cc1cccnc1)c1ccc(F)cc1 (configuration not stated) | 19% |
| CC(C)(C)NC(=O)C(c1cccnc1)N(C(=O)c1n[nH]c2ccccc12)c1ccc(F)cc1 (configuration not stated) | 9.24% |
| CC(C)(C)NC(=O)C(c1ccsc1)N(C(=O)c1ccco1)c1ccc(C(C)(C)C)cc1 (configuration not stated) | 19.5% |
| CC(C)C(=O)Nc1ccc(N(C(=O)Cn2cnc3ccccc32)C(C(=O)NC(C)(C)C)c2ccsc2)cc1 (configuration not stated) | 59.8% (active) |
| Cc1nccn1CC(=O)N(c1ccc(C(C)(C)C)cc1)C(C(=O)NC(C)(C)C)c1ccsc1 (configuration not stated) | 0.41% |
| CC(C)c1ccc(N(C(=O)Cc2c[nH]c3ccccc23)C(C(=O)NC(C)(C)C)c2cccnc2)cc1 (configuration not stated) | 3.78% |
| CC(C)c1ccc(N(C(=O)Cc2c[nH]c3ccccc23)C(C(=O)NC(C)(C)C)c2ccsc2)cc1 (configuration not stated) | 7.61% |
| CC(C)(C)NC(=O)C(c1cccnc1)N(C(=O)c1ccc(C#N)cc1)c1ccc(C(C)(C)C)cc1 (configuration not stated) | -0.02% |
| CC(C)c1ccc(N(C(=O)c2cccc3c2CCCC3)C(C(=O)NC(C)(C)C)c2ccsc2)cc1 (configuration not stated) | 7.39% |
| CC(C)(C)NC(=O)C(c1ccsc1)N(C(=O)c1cccc2c1CCCC2)c1ccc(F)cc1 (configuration not stated) | 14.4% |
